Experimental data reported in PubChem BioAssay (EPA / NIEHS).
Inconclusive results are not listed. The source made the active and inactive calls. How the source made its calls: active means hit-call score of the fitted dose curve at least 0.9, where 1 is the maximum; inconclusive means response in the unintended direction; inactive means score below 0.9.

Tests used:
[1] = ACEA_AR_agonist_AUC_viability: ACEA Biosciences xCELLigence Real-Time Cell Analysis on Androgen Receptor Agonism for Viability (AID 2283775);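 on AC50: viability read 80 hours after compound addition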
Summary of the method: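 Read-out is area under the impedance curve at 80 h post-dose in 22Rv1 cells, with DMSO as baseline and signal loss taken as reduced viability. Compounds ran in duplicate from 100 uM final.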

[2] = ACEA_AR_antagonist_AUC_viability: ACEA Biosciences xCELLigence Real-Time Cell Analysis on Androgen Receptor Antagonism for Viability (AID 2283776);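 further: 22Rv1 human prostate cancer cells growing on impedance electrode plates; area under impedance growth curve at 80 h after dosing as viability; hits lower the growth signal relative to DMSO meaning cytotoxicity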
Summary of the method: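 Viability endpoint from label-free cell-index monitoring: 22Rv1 cultures treated with an eight-point 1:4 dilution series starting at 100 uM final, AUC at 80 h fitted against DMSO.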

[3] = ACEA_ER_AUC_viability: ACEA Biosciences xCELLigence Real-Time Cell Analysis on Estrogen Receptor Agonism for Viability (AID 2283782);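 further: continuous compound exposure with impedance area under curve over 80 h; hit means loss of impedance signal meaning reduced cell growth or viability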
Summary of the method: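 T47D cells preconditioned in phenol red-free RPMI with charcoal-stripped FBS, then dosed with 8-point 1:4 series from 100 uM (up to 0.5% DMSO). Impedance monitored up to ~80 h; area-under-curve loss versus DMSO taken as viability.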

[4] = target: zebrafish Estrogen Receptor (ESR1), esr1 (gene 259252) (UniProt P57717); assay: ATG_zfER1_XSP1: Attagene TRANS-FACTORIAL Multi-Species (XSP1) HepG2 Assay for zebrafish Estrogen Receptor (ESR1) (AID 2283772)
Summary of the method: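 HepG2 cells were transiently transfected with multiplexed GAL4-UAS reporter units driven by chimeric NR-GAL4 proteins, dosed for 24 h with 3 nM 6-alpha-fluorotestosterone present, and reporter mRNA quantified by RT-PCR and capillary electrophoresis versus DMSO.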

[5] = system: zebrafish Estrogen Receptor (ESR2B), gene 317733; assay: ATG_zfER2b_XSP1: Attagene TRANS-FACTORIAL Multi-Species (XSP1) HepG2 Assay for zebrafish Estrogen Receptor (ESR2B) (AID 2283773)
Summary of the method: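 HepG2 cells transiently transfected with GAL4-UAS reporter units for chimeric zebrafish ER2b-Gal4, with 3 nM 6-alpha-fluorotestosterone present; reporter mRNA measured 24 h after dosing by RT-PCR and capillary electrophoresis, gain versus DMSO.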

[6] = system: frog Estrogen Receptor (ESR2), gene 100174814; assay: ATG_frER2_XSP1: Attagene TRANS-FACTORIAL Multi-Species (XSP1) HepG2 Assay for frog Estrogen Receptor (ESR2) (AID 2283774)
Summary of the method: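 HepG2 cells transiently transfected with GAL4-UAS reporter units expressing chimeric frog ER-Gal4; 3 nM 6-alpha-fluorotestosterone present. After 24 h dosing, reporter mRNA quantified by RT-PCR and capillary electrophoresis; gain-of-signal fitted relative to DMSO.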

[7] = system: frog Estrogen Receptor (ESR1), gene 398734; assay: ATG_frER1_XSP1: Attagene TRANS-FACTORIAL Multi-Species (XSP1) HepG2 Assay for frog Estrogen Receptor (ESR1) (AID 2283777)
Summary of the method: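 HepG2 cells transiently transfected with frog ER–GAL4 chimera and GAL4-UAS reporter, with 3 nM 6-alpha-fluorotestosterone present; 24 h dosing, reporter mRNA quantified by RT-PCR and capillary electrophoresis, gain of signal versus DMSO.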

[8] = target: chicken Estrogen Receptor (ESR1), ESR1 (gene 396099) (UniProt P06212); assay: ATG_chERa_XSP1: Attagene TRANS-FACTORIAL Multi-Species (XSP1) HepG2 Assay for chicken Estrogen Receptor (ESR1) (AID 2283779)
Summary of the method: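 HepG2 cells transiently transfected with GAL4-UAS reporter units for chimeric chicken ERα-Gal4, dosed 24 h with 3 nM 6-alpha-fluorotestosterone present. Reporter mRNA by RT-PCR and capillary electrophoresis; gain-of-signal fit versus DMSO.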

[9] = system: turtle Estrogen Receptor (ESR1), gene 101933533; assay: ATG_trERa_XSP1: Attagene TRANS-FACTORIAL Multi-Species (XSP1) HepG2 Assay for turtle Estrogen Receptor (ESR1) (AID 2283781)
Summary of the method: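 Turtle ERa as a GAL4 chimera in transiently transfected HepG2 cells; reporter mRNA quantified 24 h after dosing by RT-PCR and capillary electrophoresis. 3 nM 6-alpha-fluorotestosterone present; gain of signal versus DMSO.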

[10] = target: Estrogen receptor beta (Homo sapiens) (UniProt Q92731); assay: ATG_hERb_XSP1: Attagene TRANS-FACTORIAL Multi-Species (XSP1) HepG2 Assay for human Estrogen Receptor (ESR2) (AID 2283788)
Summary of the method: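 HepG2 cells transiently transfected with GAL4-UAS multiplexed reporter units, 3 nM 6-alpha-fluorotestosterone present; 24 h exposure. Reporter mRNA measured by RT-PCR, fluorescent labelling and capillary electrophoresis; gain of signal fitted against DMSO.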

[11] = ATG_M_06_XSP1: Attagene TRANS-FACTORIAL Multi-Species (XSP1) HepG2 Assay for M06 Transcription Factor (Internal Marker) (AID 2283790)
Summary of the method: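 Transfected HepG2 multi-reporter system treated 24 h in the presence of 3 nM 6-alpha-fluorotestosterone. The M06 internal marker transcript was quantified by RT-PCR with capillary electrophoresis as a background control, and gain of signal was scored versus DMSO.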

[12] = ATG_M_61_XSP1: Attagene TRANS-FACTORIAL Multi-Species (XSP1) HepG2 Assay for M61 Transcription Factor (Internal Marker) (AID 2283797)
Summary of the method: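 HepG2 cells transiently transfected with multiplexed GAL4-driven reporter units, dosed 24 h with 3 nM 6-alpha-fluorotestosterone present. Reporter mRNA quantified by RT-PCR, 6-FAM labelling, HpaI digestion and capillary electrophoresis; internal-marker background control, gain of signal versus DMSO.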

[13] = target: Peroxisome proliferator-activated receptor gamma (Homo sapiens) (UniProt P37231); assay: ATG_hPPARg_XSP1: Attagene TRANS-FACTORIAL Multi-Species (XSP1) HepG2 Assay for human Peroxisome Proliferator-activated Receptor gamma (PPARg) (AID 2283800)
Summary of the method: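 HepG2 cells transiently transfected with GAL4-UAS reporter units carrying chimeric NR-Gal4 proteins; 3 nM 6-alpha-fluorotestosterone present. After 24 h dosing, reporter mRNA quantified by RT-PCR and capillary electrophoresis; gain of signal relative to DMSO.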

[14] = STM_H9_NormalizedViability: Cytotoxicity Assessment at 120 hours in the Stemina devTOX quickPredict H9 human embryonic stem cell (hESC)-based Assay (AID 2283784)
Summary of the method: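 Undifferentiated H9 hESCs kept pluripotent were exposed to compound, with media and chemical replaced every 24h. CellTiter-Fluor protease-substrate fluorescence was background-corrected and normalized per plate to the 0.1% DMSO vehicle; signal loss indicates reduced viability.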

AR (gene 367) [15] = target: AR (gene 367) (UniProt P10275); assay: ACEA_AR_agonist_80hr: ACEA Biosciences xCELLigence Real-Time Cell Analysis on Androgen Receptor Agonism for Proliferation (AID 2283783);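 further: hits increase impedance growth signal above DMSO baseline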
Summary of the method: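 Proliferation of 22Rv1 prostate cancer cells tracked by electrical impedance, endpoint taken at 80 hours after dosing. Eight-point 1:4 dilutions from 100 uM maximum final, duplicate; testosterone and MG132 as positive controls, assay media as negative.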

AR (gene 367) [16] = target: AR (gene 367) (UniProt P10275); assay: ACEA_AR_antagonist_80hr: ACEA Biosciences xCELLigence Real-Time Cell Analysis on Androgen Receptor Antagonism for Proliferation (AID 2283787);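 further: 22Rv1 human prostate cancer cells with growth followed by electrical impedance; hits lower the impedance growth signal relative to DMSO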
Summary of the method: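 22Rv1 cells in assay medium, growth tracked by electrical impedance; compounds eight-point 1:4 dilutions from 100 uM final, duplicate plates. Endpoint at 80 h; loss of signal versus DMSO.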

Chain of AR (gene 367) (P10275 whole entry, looked up): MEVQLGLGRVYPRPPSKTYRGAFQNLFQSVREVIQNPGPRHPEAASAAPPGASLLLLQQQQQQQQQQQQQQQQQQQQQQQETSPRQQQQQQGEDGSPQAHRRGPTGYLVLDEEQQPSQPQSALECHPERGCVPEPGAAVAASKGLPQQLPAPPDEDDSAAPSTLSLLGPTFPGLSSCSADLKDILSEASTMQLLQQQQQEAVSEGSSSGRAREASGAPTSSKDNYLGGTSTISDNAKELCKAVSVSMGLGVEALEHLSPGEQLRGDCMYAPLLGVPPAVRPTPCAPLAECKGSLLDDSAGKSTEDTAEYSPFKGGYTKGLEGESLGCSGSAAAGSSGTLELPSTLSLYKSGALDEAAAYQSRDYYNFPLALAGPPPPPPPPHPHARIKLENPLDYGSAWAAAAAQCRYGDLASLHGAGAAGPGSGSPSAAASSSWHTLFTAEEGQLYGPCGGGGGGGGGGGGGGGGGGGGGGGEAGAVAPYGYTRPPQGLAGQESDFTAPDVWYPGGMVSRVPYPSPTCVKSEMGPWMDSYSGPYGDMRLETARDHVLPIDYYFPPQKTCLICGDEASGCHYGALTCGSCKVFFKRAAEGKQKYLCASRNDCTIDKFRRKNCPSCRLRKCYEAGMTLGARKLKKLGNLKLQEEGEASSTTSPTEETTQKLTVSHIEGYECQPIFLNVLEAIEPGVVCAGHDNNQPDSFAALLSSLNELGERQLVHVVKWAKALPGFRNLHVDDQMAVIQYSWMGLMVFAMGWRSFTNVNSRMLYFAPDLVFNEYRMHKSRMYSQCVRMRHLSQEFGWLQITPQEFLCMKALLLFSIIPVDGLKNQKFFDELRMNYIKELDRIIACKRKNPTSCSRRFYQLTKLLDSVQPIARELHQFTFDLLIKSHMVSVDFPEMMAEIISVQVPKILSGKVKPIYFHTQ
Chain of chicken Estrogen Receptor (ESR1), ESR1 (gene 396099) (P06212 whole entry, looked up, the tested form may be a part): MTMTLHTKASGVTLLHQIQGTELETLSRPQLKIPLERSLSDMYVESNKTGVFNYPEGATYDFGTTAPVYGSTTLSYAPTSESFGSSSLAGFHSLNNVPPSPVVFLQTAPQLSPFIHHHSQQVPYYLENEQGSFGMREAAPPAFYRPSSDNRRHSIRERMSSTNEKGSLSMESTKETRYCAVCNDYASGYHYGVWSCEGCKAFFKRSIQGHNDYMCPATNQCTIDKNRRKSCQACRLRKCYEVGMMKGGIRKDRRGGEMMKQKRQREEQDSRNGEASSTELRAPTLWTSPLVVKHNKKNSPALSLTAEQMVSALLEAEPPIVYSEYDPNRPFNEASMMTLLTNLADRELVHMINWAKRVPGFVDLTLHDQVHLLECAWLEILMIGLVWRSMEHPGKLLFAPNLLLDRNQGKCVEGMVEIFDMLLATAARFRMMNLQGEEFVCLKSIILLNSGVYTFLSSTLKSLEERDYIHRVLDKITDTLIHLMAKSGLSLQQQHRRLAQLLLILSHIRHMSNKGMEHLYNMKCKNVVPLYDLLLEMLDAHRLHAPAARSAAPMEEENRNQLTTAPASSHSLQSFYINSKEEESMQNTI
Chain of Estrogen receptor beta (Homo sapiens) (Q92731 whole entry, looked up, the tested form may be a part): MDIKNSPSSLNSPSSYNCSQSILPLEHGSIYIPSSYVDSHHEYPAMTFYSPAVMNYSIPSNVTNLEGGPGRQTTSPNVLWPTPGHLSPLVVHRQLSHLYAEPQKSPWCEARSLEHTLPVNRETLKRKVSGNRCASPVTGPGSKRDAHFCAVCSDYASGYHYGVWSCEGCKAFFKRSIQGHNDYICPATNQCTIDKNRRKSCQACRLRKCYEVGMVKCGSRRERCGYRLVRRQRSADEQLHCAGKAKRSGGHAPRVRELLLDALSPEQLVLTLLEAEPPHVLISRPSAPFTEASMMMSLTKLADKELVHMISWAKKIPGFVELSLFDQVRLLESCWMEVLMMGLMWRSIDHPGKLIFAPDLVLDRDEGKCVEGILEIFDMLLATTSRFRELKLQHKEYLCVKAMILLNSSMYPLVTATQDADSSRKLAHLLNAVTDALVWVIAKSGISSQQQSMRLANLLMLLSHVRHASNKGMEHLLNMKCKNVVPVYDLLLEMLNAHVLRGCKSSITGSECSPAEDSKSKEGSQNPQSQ
Chain of zebrafish Estrogen Receptor (ESR1), esr1 (gene 259252) (P57717 whole entry, looked up, the tested form may be a part): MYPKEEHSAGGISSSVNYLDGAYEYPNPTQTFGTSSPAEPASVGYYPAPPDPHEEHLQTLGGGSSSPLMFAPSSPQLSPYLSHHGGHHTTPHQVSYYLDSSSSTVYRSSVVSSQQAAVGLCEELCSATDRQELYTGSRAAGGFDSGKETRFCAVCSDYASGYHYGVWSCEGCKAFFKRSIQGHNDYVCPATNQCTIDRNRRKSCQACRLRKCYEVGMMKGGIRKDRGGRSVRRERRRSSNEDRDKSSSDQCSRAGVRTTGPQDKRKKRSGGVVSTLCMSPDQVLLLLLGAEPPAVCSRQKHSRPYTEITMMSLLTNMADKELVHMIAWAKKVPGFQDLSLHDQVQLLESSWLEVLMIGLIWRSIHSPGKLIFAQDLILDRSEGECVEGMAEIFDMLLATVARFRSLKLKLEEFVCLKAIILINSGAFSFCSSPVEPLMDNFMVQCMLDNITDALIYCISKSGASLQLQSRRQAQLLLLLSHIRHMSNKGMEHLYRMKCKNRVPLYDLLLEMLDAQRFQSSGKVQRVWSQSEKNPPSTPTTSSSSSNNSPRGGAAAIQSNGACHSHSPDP
Chain of Peroxisome proliferator-activated receptor gamma (Homo sapiens) (P37231 whole entry, looked up, the tested form may be a part): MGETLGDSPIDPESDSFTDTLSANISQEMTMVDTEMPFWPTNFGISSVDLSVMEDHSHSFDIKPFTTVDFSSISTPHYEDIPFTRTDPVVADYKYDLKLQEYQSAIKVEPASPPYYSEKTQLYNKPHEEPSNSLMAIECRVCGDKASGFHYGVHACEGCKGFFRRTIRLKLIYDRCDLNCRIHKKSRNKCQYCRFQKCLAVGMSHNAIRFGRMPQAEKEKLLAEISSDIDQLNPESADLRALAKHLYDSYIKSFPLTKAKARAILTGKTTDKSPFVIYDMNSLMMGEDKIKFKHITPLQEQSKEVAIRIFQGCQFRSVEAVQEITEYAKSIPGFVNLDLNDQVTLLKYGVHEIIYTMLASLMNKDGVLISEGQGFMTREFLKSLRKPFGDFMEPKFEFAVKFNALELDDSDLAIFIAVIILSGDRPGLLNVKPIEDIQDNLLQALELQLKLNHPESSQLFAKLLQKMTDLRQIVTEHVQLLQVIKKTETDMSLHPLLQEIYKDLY

CCOCCOCCO
outcome [1]: inactive

O=C1NC(=O)C(c2ccccc2)(c2ccccc2)N1
AC50 [1]: 33.6 µM (active) | AC50 [2]: 28.7 µM (active) | outcome [3]: inactive

CC(C)c1cccc(C(C)C)c1NC(=O)NS(=O)(=O)c1cc(C(C)(C)O)co1
AC50 [1]: 28.2 µM (active) | AC50 [2]: 19 µM (active)

CCCCC(CC)COC(=O)CCCCCCCC(=O)OCC(CC)CCCC (configuration not stated)
outcome [1]: inactive | outcome [2]: inactive

CC(=O)O[C@]1(C(C)=O)CC[C@H]2[C@@H]3C=C(Cl)C4=CC(=O)[C@@H]5C[C@@H]5[C@]4(C)[C@H]3CC[C@@]21C
AC50 [4]: 35.6 µM (active) | AC50 [5]: 13.1 µM (active) | AC50 [6]: 18 µM (active) | AC50 [1]: 87.1 µM (active) | AC50 [2]: 0.0607 µM (active) | AC50 [7]: 4.61 µM (active) | AC50 [8]: 5.26 µM (active) | AC50 [9]: 3.25 µM (active) | AC50 [10]: 8.21 µM (active) | outcome [11]: inactive | outcome [12]: inactive | outcome [13]: inactive

Oc1ccccc1O
AC50 [1]: 18 µM (active) | AC50 [2]: 28.9 µM (active) | AC50 [3]: 90.5 µM (active)

CCCC[C@H]1CN(CC2CCOCC2)C(=O)OC12CCN(C1(C)CCN(C(=O)c3c(C)ncnc3C)CC1)CC2
outcome [1]: inactive | outcome [2]: inactive

CCc1cc(C2=C(C(=O)O)N(c3ccccc3C(F)(F)F)S(=O)(=O)c3ccccc32)cc2c1OCO2
outcome [1]: inactive | AC50 [2]: 25 µM (active) | AC50 [3]: 15.8 µM (active)

CCCCC(CC)COP(=O)(OCC(CC)CCCC)OCC(CC)CCCC (configuration not stated)
AC50 [1]: 17.6 µM (active) | AC50 [2]: 16.8 µM (active)

CCCCCCC(CCCCCCCCCCC(=O)OCC(COC(C)=O)OC(C)=O)OC(C)=O (configuration not stated)
outcome [1]: inactive | outcome [2]: inactive

CC(C)COC(=O)CCCCC(=O)OCC(C)C
outcome [1]: inactive | outcome [2]: inactive | outcome [3]: inactive

CC(N)=O
outcome [1]: inactive | outcome [2]: inactive | outcome [3]: inactive

Cn1cnc2c1c(=O)[nH]c(=O)n2C
outcome [1]: inactive | outcome [2]: inactive

C=CCCCCCCCCCCCC
outcome [1]: inactive | outcome [2]: inactive

COC(=O)CCC(=O)OC
outcome [1]: inactive | outcome [2]: inactive | outcome [3]: inactive

O=C(O)c1cccnc1
outcome [1]: inactive | outcome [2]: inactive | outcome [3]: inactive | outcome [14]: inactive

Nc1nc(=S)c2[nH]cnc2[nH]1
AC50 [1]: 0.655 µM (active) | AC50 [2]: 0.212 µM (active) | AC50 [3]: 0.237 µM (active) | outcome (AR (gene 367) [15]): inactive | AC50 [14]: 3.32 µM (active) | AC50 (AR (gene 367) [16]): 0.198 µM (active)

CC1=C(C)S(=O)(=O)CCS1(=O)=O
AC50 [1]: 82.6 µM (active) | AC50 [2]: 88.8 µM (active) | outcome [3]: inactive | outcome (AR (gene 367) [15]): inactive | AC50 (AR (gene 367) [16]): 79.6 µM (active)

CN(C)C(=O)NC1(c2ccccc2)CCN(CC[C@@]2(c3ccc(F)c(F)c3)CN(C(=O)c3ccccc3)CCO2)CC1
AC50 [1]: 47 µM (active) | outcome [2]: inactive | AC50 [3]: 25.4 µM (active)

C/C=C/c1ccc(OC)cc1
outcome [1]: inactive | outcome [2]: inactive | outcome [3]: inactive

O=C(O)CN(CC(=O)O)CC(=O)O
outcome [1]: inactive | outcome [2]: inactive | outcome [3]: inactive

O=C(N[C@@H](c1ccccc1)[C@@H]1CCCCN1)c1cccc(C(F)(F)F)c1Cl
AC50 [1]: 55.8 µM (active) | AC50 [2]: 39.5 µM (active) | AC50 [3]: 15.3 µM (active)

Cc1cn([C@H]2C=C[C@@H](CO)O2)c(=O)[nH]c1=O
outcome [1]: inactive | AC50 [2]: 19.7 µM (active) | outcome [3]: inactive

COc1ccc(C(=O)Nc2nc3ccccc3c(NCc3ccccc3)c2C#N)cc1
AC50 [1]: 24 µM (active) | AC50 [2]: 23.5 µM (active) | outcome [3]: inactive

N[C@@H](Cc1c[nH]c2ccccc12)C(=O)O
outcome [1]: inactive | AC50 [2]: 9.92 µM (active) | outcome [3]: inactive | outcome [14]: inactive

CCCCCCCCCCCCCCOS(=O)(=O)O
AC50 [1]: 68 µM (active) | AC50 [2]: 42.3 µM (active) | AC50 [3]: 74.5 µM (active)

CC1(C)C(=O)NC(=O)N1CO
outcome [1]: inactive | outcome [2]: inactive | outcome [3]: inactive

NC(=Nc1ccccc1)Nc1ccccc1
outcome [1]: inactive | outcome [2]: inactive | AC50 [3]: 1.79 µM (active) | outcome [14]: inactive

Cc1cc(SC2=C(O)C[C@@](CCc3ccc(N)cc3)(C(C)C)OC2=O)c(C(C)(C)C)cc1CO
AC50 [1]: 50 µM (active) | AC50 [2]: 61.8 µM (active) | outcome [3]: inactive | AC50 (AR (gene 367) [16]): 68.9 µM (active)

COC(=O)[C@H]1[C@H]2C[C@@H]3c4[nH]c5cc(OC)ccc5c4CCN3C[C@H]2C[C@@H](OC(=O)c2cc(OC)c(OC)c(OC)c2)[C@@H]1OC
AC50 [1]: 42.2 µM (active) | AC50 [2]: 33 µM (active) | AC50 [3]: 60.5 µM (active) | outcome [14]: inactive

CN(C)CCCN(C)CCCN(C)C
outcome [1]: inactive | outcome [2]: inactive | outcome [3]: inactive

OCC(CO)n1cnc(-c2ccc(F)cc2)c1-c1ccnc(Oc2ccccc2)n1
outcome [1]: inactive | AC50 [2]: 21.1 µM (active) | outcome [3]: inactive

CCCCCCCC(=O)OC
AC50 [1]: 13.9 µM (active) | outcome [2]: inactive | outcome [3]: inactive

O=C(O)CC(O)(CC(=O)O)C(=O)O
outcome [1]: inactive | outcome [2]: inactive | outcome [3]: inactive
